Screening results deposited in PubChem by National Center for Advancing Translational Sciences (NCATS).
Rows were chosen to be rich in hits. Some 2.8% of all compounds tested hit in one or more screens of this group.
CBFb-RUNX1 inh – qHTS Assay for Compounds Blocking the Interaction Between CBF-beta and RUNX1 for the Treatment of Acute Myeloid Leukemia | 230,000 tested, under 10 active | Runt-related transcription factor 1 (Homo sapiens) + Core-binding factor subunit beta … | AID 1477, 2009 | Potency, µM (titrated, usually from 59.8 µM), usual class: inhibitors | AlphaScreen CBFb-His/RUNX1-biotin binding, biochemical
Target sequence (Q01196 whole entry, looked up): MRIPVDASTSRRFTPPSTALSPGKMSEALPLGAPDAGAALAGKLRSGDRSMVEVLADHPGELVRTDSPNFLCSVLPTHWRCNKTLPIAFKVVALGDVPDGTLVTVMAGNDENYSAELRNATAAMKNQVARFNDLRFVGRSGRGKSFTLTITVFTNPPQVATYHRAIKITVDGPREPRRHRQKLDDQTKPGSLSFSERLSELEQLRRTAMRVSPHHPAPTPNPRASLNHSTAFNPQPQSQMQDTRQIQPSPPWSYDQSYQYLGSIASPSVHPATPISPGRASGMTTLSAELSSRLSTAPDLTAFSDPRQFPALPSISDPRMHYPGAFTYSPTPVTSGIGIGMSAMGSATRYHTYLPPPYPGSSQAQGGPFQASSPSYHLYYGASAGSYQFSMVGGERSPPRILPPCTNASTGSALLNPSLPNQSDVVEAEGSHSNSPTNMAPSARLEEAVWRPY
Target sequence (Q13951 whole entry, looked up): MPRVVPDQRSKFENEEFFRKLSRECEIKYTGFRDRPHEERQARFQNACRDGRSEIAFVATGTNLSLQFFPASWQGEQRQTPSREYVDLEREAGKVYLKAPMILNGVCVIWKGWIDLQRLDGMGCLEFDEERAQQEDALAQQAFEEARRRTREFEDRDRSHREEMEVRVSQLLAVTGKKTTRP
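Inhibition was taken as any reduction in AlphaScreen signal from the CBF-beta–RUNX1 pair (His and biotin tags, 30 nM each), measured after compound (15 min) and bead (90 min) incubations at room temperature.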
PTHR1 agonist – qHTS for PTHR1 Agonists: Primary Screen; Potency, µM (highest dose often 115 µM), most hits filed as activators; Parathyroid hormone/parathyroid hormone-related peptide receptor (Homo sapiens), Q03431; 410,000 compounds, 0.075% hits; AID 743266, 2014; HEK293 GP2 PTHR1 cells, GloSensor cAMP luminescence, 1 h; also: nearly all actives have a fitted effect of over 55% in size
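HEK-293-derived GP2 cells expressing PTHR1 and a GloSensor cAMP reporter, 3,000/well, plated overnight, given luciferin plus IBMX (each 0.5 mM as added) for 1 h at 37 °C, then compound for 1 h at 37 °C. Luminescence was read after 15 min at room temperature.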
a7 integrin act – qHTS for Activators of Integrin-Mediated Alleviation for Muscular Dystrophy | alpha7betagal myoblasts, beta-gal FDG fluorescence, 48 h | Potency, µM (top dose mostly 38.3 µM), hits mostly activators | 350,000 compounds, 0.064% hits | AID 624291, 2012; also: nearly all actives have a fitted effect of over 60% in size
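alpha7betagal+/- myoblasts (passage 13, 250/well) treated 48 h at 37C with compounds at 1:260 dilution of DMSO stock. Lysed, then beta-galactosidase activity read as FDG fluorescence (ex 480/em 540) after 30 min, with pre-read for autofluorescence.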
D3 antag – qHTS of D3 Dopamine Receptor Antagonist: qHTS | D(3) dopamine receptor (Homo sapiens), P35462 | D3R cells, DiscoveRx beta-arrestin luminescence, antagonist mode; hits give low values | max response, negative = inhibition, % | 360,000 compounds, 2.5% hits | AID 652054, 2013; in the data active = max response below about -50%; inconclusive = no clear call, values can overlap the other calls
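Cells plated overnight at 1500 cells/well, then exposed to library compounds with dopamine controls for 90 minutes at 37 degrees C. DiscoveRx reagent added for 30–60 minutes at room temperature; luminescence read, quantitative HTS format.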
MBNL1-CUG inh – qHTS Assay for Inhibitors of MBNL1-poly(CUG) RNA binding. 280,000 compounds, 0.036% hits. TR-FRET MBNL1-His/biotin-(CUG)12 binding, 665/545 ratio. Potency, µM (doses to about 57.5 µM), most hits filed as inhibitors. AID 2675, 2010; active = well fitted inhibition curve with a large enough effect in the signal ratio, with a control signal flat, not every such curve was filed as active; inconclusive = small, poorly fitted or top-dose-only effect, or effect the other way, or a change in a side signal; inactive = no such curve, though single readings can be large or run the other way; the % refers to the signal ratio
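Inhibition of protein-RNA binding appears as loss of TR-FRET between terbium anti-His antibody on MBNL1-His and streptavidin-XL665 on biotin-(CUG)12. Activity is normalized to buffer-only and uninhibited-complex controls.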
DRD3 agonist – qHTS of D3 Dopamine Receptor Agonist: qHTS. D3R DiscoveRx beta-arrestin cells, luminescence, 90 min. AID 652048, 2013. max activation, %. 410,000 compounds, 0.58% hits; in the data active = max activation above about 30%
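Agonist mode: compounds and dopamine controls were applied to plated cells for 90 min at 37 degrees C after an overnight attachment at 1500 cells/well. Luminescent read-out followed 30 - 60 minutes at room temperature with DiscoveRx detection reagent.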
Numbers stand for hits; n = inactive; u = inconclusive; x = no result shown; [ ] = remark or other dose. Unless noted, calls follow the shape of the dose curve; as a rule, active = well fitted curve in the direction sought with a large enough effect; inconclusive = small, poorly fitted or top-dose-only effect, or another doubt; inactive = no such curve, though single readings can be large; an effect the other way counts as inactive or inconclusive.

SMILES	CBFb-RUNX1 inh	PTHR1 agonist	a7 integrin act	D3 antag	MBNL1-CUG inh	DRD3 agonist
O=C1[C@H]2[C@@H](c3ccccc3)N[C@]3(CCCN(Cc4ccco4)C3=O)[C@H]2C(=O)N1Cc1ccccc1	x	n	n	-56.0	x	n
COc1ccc(Br)cc1[C@H]1[C@@H]2C=CCC[C@@]2(C)C(=O)N1Cc1ccccc1	n	n	n	-55	n	n
COc1ccc(CC(=O)NNC(=S)NCC2CC2)cc1OC	n	n	n	n	n	n
CCOc1ccc(-c2c(C(=O)N/N=C/C3CC=CCC3)nnn2-c2nonc2N)cc1 (stereo not drawn)	x	n	n	n	n	n
COc1ccccc1CN1C2CCCC1CC(NC(=O)/C=C/c1ccccc1)C2 (stereo not drawn)	n	n	n	-65	u	n
CCNC(=O)C1(C)CCCN(Cc2cccc(Oc3ccccc3)c2)C1 (stereo not drawn)	x	n	x	n	x	n
COC(=O)c1[nH]c2ccccc2c1NC(=O)CN1CCN(C(=O)c2ccco2)CC1	n	n	n	-52	n	31
Cc1ccc(CNCCC2=CCCCC2)cc1	n	n	u	-67	n	n
Cc1cccc(C(=O)NC(=S)Nc2ccccc2C(F)(F)F)c1	n	n	n	n	x	n
CCOC(=O)N1CCN(C(=O)C[C@@H]2C[C@@]3(C(=O)OC)CC(C)(C)CC=C3N(Cc3cccc4ccccc34)C2=O)CC1	x	n	x	n	x	n
CN1CCc2ccccc2Cc2[nH]c3ccccc3c2CC1	n	n	x	-110	x	n
O=C(NCc1ccccn1)c1c(O)c2cccc3c2n(c1=O)CC3	n	n	n	-56	n	n
CN1c2ccccc2C(O)=C(C(=S)Nc2ccccc2)S1(=O)=O	n	n	n	-86	n	n
C/C(=C\c1ccco1)CN1CCN(Cc2ccc(C)o2)C(CCO)C1 (stereo not drawn)	n	n	n	-70	n	n
Cc1ccc(S(=O)(=O)N2CC3(C)CN(S(=O)(=O)c4ccc(C)cc4)CC(C)(C2)C3)cc1	n	n	n	n	n	31
CCOc1cc(CN2CCSCC2)ccc1O	n	n	n	u	n	n
COC(=O)[C@@](C)(O)C1(C(=O)SC(C)(C)C)CC1	x	n	n	n	x	n
Cc1cc(Br)ccc1OCCNCc1ccccc1	n	n	n	-70	n	n
CC(=O)N1CCc2c(sc3c2c(=O)n(-c2ccccc2Cl)c(=O)n3C)C1	x	n	x	x	x	31
COc1ccccc1NC(=O)c1ccc(-n2cncn2)nc1	n	n	n	n	n	31
CN1CCN(C(c2ccc(Br)cc2)c2cc(Cl)c3cccnc3c2O)CC1 (stereo not drawn)	x	n	n	-76.4	n	n
COCCn1c(=O)[nH]c2cc(C(=O)NCCN3CCN(c4ccccc4F)CC3)ccc2c1=O	n	n	n	-56	n	n
OC(COc1c(Br)cc(Br)cc1Br)CN1CCOCC1 (stereo not drawn)	n	n	n	n	n	n
NC(=O)CC(NC(=O)Cc1cccc2ccccc12)c1ccc(NC2CCCC2)c([N+](=O)[O-])c1 (stereo not drawn)	x	n	n	n	x	n
COc1ccc(N=C2SCC(=O)N2CCc2ccc(OC)c(OC)c2)cc1	n	n	n	n	n	n
SMILES	CBFb-RUNX1 inh	PTHR1 agonist	a7 integrin act	D3 antag	MBNL1-CUG inh	DRD3 agonist
O=[N+]([O-])c1ccc(S(=O)(=O)c2ccccc2)nc1	x	n	n	-151.1	u	n
CCCCNC(=O)Nc1ccnn1C1CCCCC1	n	n	n	-76	n	n
O=C(NCCN1CCOCC1)C(=O)NCC1OCCN1S(=O)(=O)c1ccccc1 (stereo not drawn)	x	n	u	n	n	n
Cc1ccc(NC(=O)Cn2nc(C)c([N+](=O)[O-])c2C)cc1Cl	n	n	n	-55	n	n
N#Cc1cccc(NC(=O)C2CCN(c3cnccn3)CC2)c1	x	n	x	x	x	n
Cc1ccc(C(c2nnnn2Cc2cccs2)N2CCN(Cc3ccc4c(c3)OCO4)CC2)cc1 (stereo not drawn)	n	n	n	-53	n	n
CC(=O)Nc1nnc(SCc2ccc(F)cc2)s1	n	n	n	n	n	n
COc1ccc(C(=O)NCCN2CCN(C(=O)c3ccc(OC)cc3)CC2)cc1	x	n	n	-83	n	n
CCCCCSc1nnc2c(n1)OC(C)N(C(C)=O)c1ccccc1-2 (stereo not drawn)	n	n	n	-68	u	n
CCCCCCC(=O)O[C@H]1CC[C@H]2[C@@H]3CCc4cc(O)ccc4[C@H]3CC[C@]12C	x	x	x	x	x	n
CSc1ccc(C(=S)N2CCN(Cc3ccccc3)CC2)cc1	n	n	n	u	n	n
O=S(=O)(c1ccc(Cl)cc1)N1CCC(N2CCCCCC2)CC1	n	n	n	-66.8	n	n
CC(=O)Nc1cccc(C(=O)Nc2cc(C(F)(F)F)ccc2-n2cncn2)c1	x	n	n	n	x	n
CCN(CC1CCCO1)C(=O)CCc1nnc(CCc2ccccc2OC)o1 (stereo not drawn)	x	n	n	n	n	n
O=C(NCc1cccnc1)c1ccc2sc([C@H]3C[C@H](O)[C@@H](CO)O3)nc2c1	x	n	x	-69	x	n
Cc1csc(=O)n1CCC(=O)N(C)Cc1c(F)cccc1Cl	x	n	n	n	x	n
Cc1cn2c(=O)cc(COc3ccc(NC(=O)c4ccc(C(C)(C)C)cc4)cc3)nc2s1	x	n	x	x	x	51
COc1cc(C(C)=O)ccc1OCC(O)CN1CCN(c2ccc(C)cc2C)CC1 (stereo not drawn)	x	n	n	-67	n	n
CCOC(=O)C1CCCN(c2nc3ccccc3nc2C(C#N)C(=O)OCC)C1 (stereo not drawn)	n	n	n	-52.7	n	n
COc1cc(/C=C2\SC(=S)N(NC(=O)c3ccncc3)C2=O)ccc1O	n	n	u	n	u	n
C(=N\N1CCN(Cc2ccccc2)CC1)/c1cccs1	n	n	n	-72.9	n	n
O=C1CCCN1c1cc(Cl)cc(Cl)c1	n	n	n	-54.9	n	n
CCOC(=O)CSc1n[nH]c(NC(C)=O)n1	n	n	n	n	n	n
COc1ccc(Cc2c(C(C)(C)C)nc3cc(C)c(Br)c(C)n23)c(C)c1	x	n	x	n	x	n
COc1cc(SC)ccc1C(=O)NCCOc1c(C)cc(C)cc1C	n	n	n	-83	n	n
COc1ccc(N2CCN(CCCNC(=O)Nc3ccccc3)CC2)cc1	n	n	n	n	n	n
